The values that follow come from PubChem BioAssay AID504332 (National Center for Advancing Translational Sciences (NCATS), 2011).

The whole screen tested about 350,000 compounds, of which about 31,000 (8.9%) were called active. Not shown: some 15% with an inconclusive outcome. For the sample, actives were picked, then their nearest neighbours and some compounds at random. Values without a mark were called inactive. Calls follow the shape of the dose curve; as a rule, active = well fitted inhibition curve with a large enough effect; inconclusive = small, poorly fitted or top-dose-only effect; inactive = no such curve, though single readings can be large or run the other way.
% is scaled to controls: 0 for no effect and ±100 for the full control effect; potency is read from the fitted curve at half-maximal effect.

Sequence of Histone-lysine N-methyltransferase EHMT2 (Homo sapiens) (Q96KQ7 913-1193 limits assumed): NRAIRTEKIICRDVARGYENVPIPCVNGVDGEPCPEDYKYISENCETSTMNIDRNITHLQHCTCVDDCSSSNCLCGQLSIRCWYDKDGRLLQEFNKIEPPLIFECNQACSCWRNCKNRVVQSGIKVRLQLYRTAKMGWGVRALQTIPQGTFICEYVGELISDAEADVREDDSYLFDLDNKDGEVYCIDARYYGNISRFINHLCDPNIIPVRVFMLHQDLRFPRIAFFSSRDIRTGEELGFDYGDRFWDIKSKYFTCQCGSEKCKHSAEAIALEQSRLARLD

This assay concerns the target Histone-lysine N-methyltransferase EHMT2 (Homo sapiens) (UniProt Q96KQ7). As to the kind of experiment: qHTS Assay for Inhibitors of Histone Lysine Methyltransferase G9a. Also: nearly all actives have a fitted effect of over 75% in size. As to conditions: G9a H3K9 monomethylation, AlphaScreen, 2 h; series mostly up to 59 µM; activity, negative = inhibition: at the top concentration. The essentials:
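Compounds were preincubated with 20 nM G9a for 15 min, after which biotinylated H3K9 peptide (500 nM) and SAM (20 uM) started a 2 h room-temperature reaction. Monomethylated product was quantified by antibody-based AlphaScreen chemiluminescence.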
Turning to `O=C(Nc1ccc(C(=O)NCc2ccccc2Cl)cc1)C1=CSCCO1`, the “activity, negative = inhibition” value is 13.9%. For `CCOC(=O)c1sc(NC(=O)c2ccncc2)nc1C`, the “activity, negative = inhibition” value is 16.5%.

For the compound `O=C(Nc1sc2c(c1-c1nc3ccccc3[nH]1)CCCC2)C1CC1`, the Potency was 50.1 µM (active). Turning to `COc1ccc(C(C)=O)cc1COC(=O)Cn1cnc2ccccc2c1=O`, the Potency was 50.1 µM (active). Regarding `O=C(CCC(=O)N1CC2CCCN2c2ccccc21)NCc1ccccc1Cl` (stereo not drawn), the “activity, negative = inhibition” value was -28.5%.

On to `CCCCN(CCCNC(=O)c1cc(Nc2ccccc2OC)nc2ccccc12)c1ccccc1`, for which the “activity, negative = inhibition” value was 9.4%. Regarding `O=[N+]([O-])c1cc(S(=O)(=O)N2CCCC2)ccc1NN=C1CCCC1`, the “activity, negative = inhibition” value was 2.51%.

As to `COC(=O)C1=C(C)N(C)C(=O)NC1c1ccc([N+](=O)[O-])o1` (stereo not drawn), the “activity, negative = inhibition” value was -2.67% [at 102 µM].

Consider `COc1ccc(C23NCCN2C(=O)c2ccccc23)cc1` (stereo not drawn), for which the “activity, negative = inhibition” value was 28.2% [at 102 µM].

`COc1ccc(CCNc2ncnc3onc(-c4ccc(Cl)cc4)c23)c(OC)c1`: the “activity, negative = inhibition” value was 5.46%. For the compound `CCOC(=O)N1CCc2c(sc3c2c(=O)n(Cc2ccccc2)c(=O)n3CC(=O)Nc2cccc(C)c2)C1`, the “activity, negative = inhibition” value is 16.6%.

For the compound `O=C1c2ccccc2-c2ncnc3c(N4CCOCC4)cc(N4CCOCC4)c1c23`, the Potency was 50.1 µM (active). For the compound `CC(C)(C)SCCNC(=O)c1cccc([N+](=O)[O-])c1`, the “activity, negative = inhibition” value is -0.0873%. As to `O=C(COC(=O)c1cc([N+](=O)[O-])ccc1NCc1ccccc1)NC1CCCCC1`, the activity, negative = inhibition is -5.06% [at 102 µM]. In the case of `Cc1cccc(-n2c(SCC(N)=O)nc3c(oc4ccccc43)c2=O)c1`, the “activity, negative = inhibition” value is 8.13%. For `Cc1ccc(F)cc1S(=O)(=O)Nc1cccc(C(=O)N2CCCC(C(N)=O)C2)c1` (stereo not drawn), the “activity, negative = inhibition” value is -6.54%. For the compound `CCN(CC)S(=O)(=O)c1ccc(N2CCOCC2)c(C(=O)O)c1`, the “activity, negative = inhibition” value was -9.66%. As for `CC(=O)NC(CC(=O)O)c1ccc(F)cc1` (stereo not drawn), the activity, negative = inhibition is -46.2% [at 102 µM]. Regarding `CCc1nc(Nc2ccc(NC(C)=O)cc2)c2oc3ccccc3c2n1`, the Potency was 50.1 µM (active). As for `Cc1cccc(NC(=O)Cn2c(C(F)(F)F)nc3ccccc32)c1C`, the “activity, negative = inhibition” value was 4.54%.

On to `N#Cc1c(Cl)nc(-c2cccnc2)nc1-c1ccccc1`, for which the “activity, negative = inhibition” value is -10.7% [at 2.33 µM]. As to `Cc1ccn2c(=O)nc(SCC(=O)NCc3ccc(F)cc3)nc2c1`, the “activity, negative = inhibition” value was -25% [at 102 µM]. Turning to `Clc1ccc(C2=CSC3=Nc4cccc5cccc(c45)N23)cc1`, the Potency was 3.55 µM (active).

With `Cc1cccc(-n2ncc(C(=O)N3CCN(c4ccc(Cl)cc4)CC3)c2C2CCN(C(=O)OC(C)(C)C)CC2)c1`, the “activity, negative = inhibition” value is -31.9%.

Take `Cc1ccc(Cl)cc1NC(=O)CSc1nc2ccccc2nc1Cc1ccccc1`: the “activity, negative = inhibition” value was -2.39%. For `O=[N+]([O-])c1cccc(/C([O-])=C(/C(=S)Nc2ccccc2F)[n+]2ccccc2)c1`, the Potency is 28.2 µM (active).

Consider `CCOc1ccccc1CNC(=O)c1cnc2c(-c3ccc(OCC)c(OCC)c3)c(C)nn2c1C`, for which the “activity, negative = inhibition” value was -3.36%. Still for that read-out and setting: the figure for `CCCCc1nn2c(=O)cc(COC(=O)c3ccccc3NC(=O)C(C)(C)C)nc2s1` is 25.7%. For the compound `CCc1ccc(N(CC)C(=O)CCn2cnc3onc(-c4ccc(F)cc4)c3c2=O)cc1`, the “activity, negative = inhibition” value was -23.9%. In the case of `CCCc1nn2c(=O)cc(COC(=O)c3ccc(NC(=O)C(C)Oc4ccccc4)cc3)nc2s1` (stereo not drawn), the “activity, negative = inhibition” value is 12.4%. With `CCOC(=O)N1CCN(C(=O)COc2ccc3oc4c(c3c2)CCCC4)CC1`, the “activity, negative = inhibition” value is 14.4% [at 2.33 µM]. Take `Cc1ccc(CNC(=O)C(=O)c2cn(CC(=O)N3CCCC3)c3ccccc23)cc1`: the “activity, negative = inhibition” value is 30.1% [at 102 µM]. `CCN(CC)S(=O)(=O)c1ccc(N2CCN(C)CC2)c(NC(=O)Nc2ccccc2F)c1`: the Potency is 39.8 µM (active).

Take `O=C(c1ccc(OC2CCN(Cc3ccccn3)CC2)cc1)N1CCCCCC1`: the “activity, negative = inhibition” value was 8.07% [at 102 µM]. Consider `CCc1nnc(NS(=O)(=O)c2ccc(NC(=S)NC(=O)/C=C/c3cccs3)cc2)s1`, for which the Potency was 44.7 µM (active). For the compound `Cc1ccc(C(=O)Nc2ccn(C)n2)cc1`, the activity, negative = inhibition is 0.254% [at 12.7 µM].

Regarding `Cc1ccc(S(=O)(=O)N2[C@@H](c3cccc(Cl)c3)C(C(=O)O)=CC[C@H]2c2ccc(Cl)c(Cl)c2)cc1`, the activity, negative = inhibition was 13.5% [at 2.33 µM].

On to `CCOc1ccc(NC(=O)c2cc(S(=O)(=O)N3CCCC3)c[nH]2)cc1`, for which the “activity, negative = inhibition” value was -25.3%.

Take `O=C(NC1CC(=O)N(c2ccccc2)C1)c1ccco1` (stereo not drawn): the “activity, negative = inhibition” value is -2.6%. Still for that read-out and setting: the figure for `CCN(CCO)C(=S)Nc1cc(C(=O)OC)ccc1C(=O)OC` is -9.82% [at 102 µM]. On to `COc1cccc(NC(=O)COc2cc(C)cc3oc(=O)cc(C)c23)c1`, for which the activity, negative = inhibition was -12.2% [at 102 µM]. For the compound `O=S(=O)(O)c1nc2ccccc2n1Cc1ccc(Cl)cc1`, the Potency is 50.1 µM (active). As for `CC(C)(C)C1CCc2c(sc(NC(=O)c3ccccc3F)c2C(=O)N2CCCCC2)C1` (stereo not drawn), the “activity, negative = inhibition” value is 6.27%. With `O=C(COC(=O)c1ccccc1Cl)NC1CCCCCCC1`, the “activity, negative = inhibition” value is 6.1% [at 0.501 µM]. For `O=C(CSc1ccccc1)Nc1cccc(S(=O)(=O)N2CCCCC2)c1`, the activity, negative = inhibition was 14.6% [at 12.7 µM]. In the case of `O=C(CSc1nnc(-c2ccncc2)n1-c1ccccc1)Nc1ccc(Cl)c(Cl)c1`, the “activity, negative = inhibition” value is 1.17%. Turning to `O=C(CCCN1C(=O)/C(=C/c2ccco2)SC1=S)Nc1ccccc1`, the “activity, negative = inhibition” value was -21.4%. On to `CCOC(=O)CSc1nnc(CNc2nc(-c3ccccc3)cs2)n1C`, for which the “activity, negative = inhibition” value was 2.05% [at 12.7 µM].
